Source: PubChem BioAssay (National Center for Advancing Translational Sciences (NCATS))
USP1-UAF1 inh – blocks the human USP1/UAF1 deubiquitinase complex; O94782; recombinant USP1/UAF1, Ub-Rhodamine cleavage fluorescence; Potency, µM (doses to about 57.1 µM), without a hit: at the top dose activity change, negative = inhibition, usual class: inhibitors; 390,000 compounds, 0.23% hits; further: potency means the concentration at half of the fitted maximal effect; on the % scale 0 is the no-effect control and ±100 the full control effect; nearly all actives have a fitted effect of over 60% in size
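USP1/UAF1 complex (1 nM) preincubated 15 min at room temperature with compound, then Ub-Rho substrate (150 nM final) added. Kinetic fluorescence at 480/540 nm over 6 reads at 60 s intervals; 50 mM HEPES pH 7.8, 0.5 mM EDTA, 0.1 mg/ml BSA, 1 mM TCEP, 0.01% Tween-20.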
D1 antagonist – antagonists of human D1 dopamine receptor; P21728; HEK293 TREx D1 cells, calcium flux, dopamine EC80; stronger effect = lower value; activity change, negative = inhibition, % at 10 µM; 360,000 compounds, 3.2% hits; AID 504652; in the data active means activity change below about -30%; further: on the % scale 0 is the no-effect control and ±100 the full control effect
Target sequence (P21728 whole entry, looked up): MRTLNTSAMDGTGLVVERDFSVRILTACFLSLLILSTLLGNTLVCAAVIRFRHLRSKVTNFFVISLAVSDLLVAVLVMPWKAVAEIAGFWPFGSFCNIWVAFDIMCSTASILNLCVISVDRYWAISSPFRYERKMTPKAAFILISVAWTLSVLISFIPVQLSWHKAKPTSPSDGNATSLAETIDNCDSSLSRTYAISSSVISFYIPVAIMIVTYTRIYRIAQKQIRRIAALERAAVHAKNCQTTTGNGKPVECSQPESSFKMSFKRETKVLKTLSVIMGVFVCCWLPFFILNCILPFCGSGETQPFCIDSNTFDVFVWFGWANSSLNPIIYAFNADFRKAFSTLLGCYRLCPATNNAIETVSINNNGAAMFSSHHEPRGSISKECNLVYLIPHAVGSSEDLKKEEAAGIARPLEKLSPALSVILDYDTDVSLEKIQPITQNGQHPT
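HEK293 T-REx cells expressing inducible, force-coupled D1 receptor; no-wash Ca dye, 30–90 min RT. Cmpd → 180 s read at 1 Hz → EC80 DA → 180 s read.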
TRHR enhancer-1 – TRH receptor (human) allosteric enhancement. enhancement, % at 2 µM. TRHR cells, fluo-8 calcium fluorescence, EC20 TRH enhancement. 360,000 compounds, 0.66% hits. P34981; in the data active means enhancement above about 30%; further: 0% is about no effect
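Enhancer read-out: after compound pinning and an initial kinetic agonist-mode read, an EC20 of TRH (10 nM final) was injected and fluo-8 calcium signal (Ex 480/Em 530) followed at 1 s/cycle for 100 cycles in TRHR-expressing cells.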
D1 agonist – activates the human D1 dopamine receptor | HEK293 T-REx D1 cells, calcium flux, agonist mode | 360,000 compounds, 1% hits | P21728 | activation, % at 2 µM; in the data active means activation above about 30%; further: 0% is about no effect
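Agonism was scored from calcium flux recorded over 180 s (1 read/s) after pintool compound addition, following a 10-cycle baseline. Cells were inducible force-coupled HEK293 TREx D1, plated overnight at 30 C and loaded with no-wash calcium dye.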
D1 PAM – potentiators of human D1 dopamine receptor; P21728; HEK293 TREx D1 cells, calcium flux, dopamine EC20 potentiation; potentiation, % at 10 µM; 360,000 compounds, 0.036% hits; in the data active means potentiation above about 30%; further: 0% is about no effect
TRHR agonist-1 – TRH receptor (human) agonism; P34981; TRHR cells, calcium flux fluo-8, FDSS agonist mode; activation, % at 2 µM; 360,000 compounds, 0.18% hits; AID 493084; in the data active means activation above about 30%; further: 0% is about no effect
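Read-out: compound-evoked intracellular calcium rise in TRHR cells, fluo-8 dye, kinetic FDSS fluorescence at 1 s/cycle following a 10-cycle baseline. Cells cultured overnight before dye loading (30 min–1.5 h, RT).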
TRHR enhancer-2 – human TRH receptor allosteric enhancement confirmation. activity change, negative = inhibition, % at 46.1 µM. 970 tested, under 10 active. TRH receptor cell assay, enhancer confirmation qHTS. shares compounds with TRHR enhancer-1;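 further: compound effect scored on response to added TRH at EC20 of 10 nM; 0% is about no effect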
TRHR agonist-2 – human TRH receptor agonism confirmation | Potency, µM (series often up to 46.1 µM), for the others: at the highest dose activation, actives largely listed as activators | shares compounds with TRHR enhancer-1 | TRHR-expressing cells, agonist activation read-out | 970 compounds, 8% hits; further: potency means the concentration at half of the fitted maximal effect; 0% is about no effect; nearly all actives have a fitted effect of over 75% in size
Active calls of the source: *; ? = inconclusive; nt = not tested or not shown. Shown are actives, neighbours in structure and some others; about 4.4% of the full set was active somewhere. Unless noted, the call rests on the fitted dose curve; in most records, active means well fitted curve in the direction sought with a large enough effect; inconclusive means small, poorly fitted or top-dose-only effect, or another doubt; inactive means no such curve, though single readings can be large; an effect the other way counts as inactive or inconclusive.

SMILES	USP1-UAF1 inh	D1 antagonist	TRHR enhancer-1	D1 agonist	D1 PAM	TRHR agonist-1	TRHR enhancer-2	TRHR agonist-2
Clc1ccccc1-c1nnc2sc(-c3ccc(Br)o3)nn12	-12%	10	-5	3	2	28	-14	1%
Cn1cccc1/C=C1\CCC/C(=C\c2cccn2C)C1=O	22µM*	-32*	3	139*	5	53*	1	18µM*
COc1ccc(NC(=O)c2ccc(-c3nn(C)c(=O)c4ccccc34)cc2)cc1	1%	1	44*	2	-4	-1	5	-1%
COc1ccc(NS(=O)(=O)c2ccc(N3CCCC3)c(NC(=S)Nc3ccc(SC(F)F)cc3)c2)cc1	-20%	-42*	65*	13	-4	0	2	-1%
Cc1ccccc1N1C(=O)c2cccc3c(N(C)CCO)ccc(c23)C1=O	?	-7	0	86*	-8	41*	1	18µM*
CS(=O)(=O)Nc1ccc(C(=O)Nc2ccc3c(c2)OCO3)cc1	-6%	-10	46*	4	-3	0	-5	0%
Cn1c2cc(Br)sc2c2cnn(Cc3c(F)cccc3F)c(=O)c21	nt	0	0	4	12	-1	nt	nt
CCCn1c2ccccc2c2cnn(CC(=O)NCCN(C)C)c(=O)c21	-18%	9	2	2	-8	1	nt	nt
COc1ccc(CN(C)C(=O)C2CC(=O)N(c3ccc4c(c3)OCCO4)C2)c(OC)c1 (configuration not stated)	-5%	1	65*	0	-4	-2	-8	-1%
CC1CCC(NC(=O)c2ccc(CS(=O)(=O)c3ccc(Cl)cc3)o2)CC1 (configuration not stated)	-10%	-18	-7	23	1	1	nt	nt
COc1ccccc1N1C(=O)c2cccc3c(N(C)CCO)ccc(c23)C1=O	?	5	5	56*	1	61*	5	21µM*
COc1ccc2[nH]c(O)c(N=NC(=N)N)c2c1	0%	9	62*	1	-4	1	2	-1%
NC(=O)c1ccc(N2CCC(C(N)=O)CC2)c([N+](=O)[O-])c1	-11%	12	1	2	2	1	nt	nt
O=C(Nc1ccccc1)C(=O)c1c[nH]c2ccccc12	?	-20	50*	5	-5	1	-5	-1%
CCN1CCN(C(c2cccs2)C(C)NC(=O)c2cccnc2)CC1 (configuration not stated)	1%	1	-3	2	-5	0	nt	nt
Nc1nonc1/C(=N/O)N1CCN(CCO)CC1	-4%	6	88*	2	0	1	-1	0%
COc1ccc(NC(=O)COc2ccc3c(c2)CCC3)cc1	-23%	-11	42*	5	3	0	-6	0%
CC(C(=O)N1CC2(C)CC1CC(C)(C)C2)N1C(=O)c2ccccc2C1=O (configuration not stated)	-8%	0	46*	2	-6	0	-12	1%
O=C(Nc1nnc(-c2cccs2)o1)c1cccc(F)c1	-19%	nt	nt	nt	nt	nt	nt	nt
COc1ccc2c(c1)c1c(c(=O)n(Cc3ccccc3)c(=O)n1Cc1ccc(C)cc1)n2C	-6%	3	0	2	-1	1	nt	nt
Nc1c(C(=O)C2CC2)sc2nc(-c3ccccc3)cc(C(F)(F)F)c12	?	21	10	66*	-3	43*	9	8.2µM*
CCOc1ccccc1NC(=O)C1CCN(S(=O)(=O)c2cc(Br)cc3c2N(C(C)=O)CC3)CC1	?	-9	-18	0	2	-1	nt	nt
O=C(OCC#CCNc1nnc(-c2cccc3ccccc23)o1)c1cccs1	nt	1	12	3	5	0	nt	nt
Cc1csc(N2CCCC2=O)n1	-13%	-9	41*	4	-5	0	5	-1%
CCCCCn1c(CN2CC(C)OC(C)C2)nc2c1c(=O)n(C)c(=O)n2C (configuration not stated)	1%	11	42*	5	-1	0	9	0%
SMILES	USP1-UAF1 inh	D1 antagonist	TRHR enhancer-1	D1 agonist	D1 PAM	TRHR agonist-1	TRHR enhancer-2	TRHR agonist-2
Clc1cccc(Cl)c1CSc1nnc(-c2ccncc2)s1	-19%	-16	3	144*	13	25	0	?
O=[N+]([O-])c1ccc(C=Nc2ccc(Cl)c([N+](=O)[O-])c2)s1	nt	0	-4	1	3	2	nt	nt
CCOC(=O)c1c(C)[nH]c(C)c1S(=O)(=O)NCC(=O)Nc1cccc(C#N)c1	0%	7	-4	2	5	0	nt	nt
Cc1c(Cc2ccccc2)c(=O)oc2c(O)c(O)ccc12	-11%	3	41*	0	4	0	-8	2%
O=S(=O)(c1ccc(Cl)cc1)c1nnn2c1nc(N1CCCCC1)c1sccc12	?	-7	-6	2	-2	1	nt	nt
O=C(O)c1[nH]c2ccccc2c1C(c1ccccc1)c1c(C(=O)O)[nH]c2ccccc12	-23%	4	2	4	-3	0	nt	nt
Cc1ccc(Cn2ccc(C3CC3)n2)cc1	-20%	-12	51*	1	0	-1	-1	-1%
CCOc1cc(/C=C(/C#N)C(=O)Nc2ccc(O)cc2)cc(Br)c1O	?	9	-4	48*	-5	40*	9	21µM*
O=C(NC1CC(=O)N(c2cccc(F)c2)C1)C(=O)c1c[nH]c2ccccc12 (configuration not stated)	-9%	-16	-7	23	-4	2	nt	nt
CCOc1ccc(NC(=O)Cn2c(=O)n(Cc3ccccc3)c(=O)c3c4c(sc32)CN(C(C)=O)CC4)cc1	-23%	15	-4	2	-7	0	nt	nt
O=C(CCc1ccccc1)NNC(=O)Nc1ccccc1	-16%	2	0	3	1	0	nt	nt
COc1ccc(OCC(=O)Nc2ccc(N3CCOCC3)cc2)cc1	-15%	-3	-5	1	-1	0	nt	nt
CCn1ccc2c(OCC(=O)Nc3ccc(C(C)=O)cc3)cccc2c1=O	-8%	nt	-5	-3	0	0	nt	nt
